Reference: PubChem BioAssay (NCI)
About 83,000 compounds went through this panel and 20% of them were active in at least one assay; those are over-represented in the sample as a whole.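 Assay: single dose, 48 h. Readout: percent growth (0 = no net growth; negative = cell death). Active: <10.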 A number with no mark means an inactive call. Calls of active or inactive are those of the source.

Key:
Test in all cases: NCI-60 one-dose screen, 48 h (100 = growth as untreated, 0 = no growth, -100 = all killed)
DU-145 prostate = settings: 10 µM unless noted
K-562 leukemia = settings: 10 µM unless noted
MALME-3M melanoma = settings: 10 µM unless noted
MDA-MB-231 breast = settings: 10 µM unless noted
RXF 393 renal = settings: 10 µM unless noted
SF-268 CNS = settings: 10 µM unless noted
SF-295 CNS = settings: 10 µM unless noted
SF-539 CNS = settings: 10 µM unless noted
UACC-257 melanoma = settings: 10 µM
M14 melanoma = settings: 10 µM unless noted
HCT-15 colon = settings: 10 µM unless noted
HT29 colon = settings: 10 µM unless noted
SNB-75 CNS = settings: 10 µM unless noted
SNB-19 CNS = settings: 10 µM unless noted
U251 CNS = settings: 10 µM unless noted
PC-3 prostate = settings: 10 µM unless noted
SK-MEL-5 melanoma = settings: 10 µM unless noted
UACC-62 melanoma = settings: 10 µM unless noted
LOX IMVI melanoma = settings: 10 µM unless noted
SK-MEL-28 melanoma = settings: 10 µM unless noted

| SMILES | growth (DU-145 prostate) | growth (K-562 leukemia) | growth (MALME-3M melanoma) | growth (MDA-MB-231 breast) | growth (RXF 393 renal) | growth (SF-268 CNS) | growth (SF-295 CNS) | growth (SF-539 CNS) | growth (UACC-257 melanoma) | growth (M14 melanoma) | growth (HCT-15 colon) | growth (HT29 colon) | growth (SNB-75 CNS) | growth (SNB-19 CNS) | growth (U251 CNS) | growth (PC-3 prostate) | growth (SK-MEL-5 melanoma) | growth (UACC-62 melanoma) | growth (LOX IMVI melanoma) | growth (SK-MEL-28 melanoma) |
| --- | --- | --- | --- | --- | --- | --- | --- | --- | --- | --- | --- | --- | --- | --- | --- | --- | --- | --- | --- | --- |
| C=C(C)[C@@H]1CC[C@]2(COS(C)(=O)=O)CC[C@]3(C)[C@H](CC[C@@H]4[C@@]5(C)CCCNC(C)(C)[C@@H]5CC[C@]43C)[C@@H]12 | 42.1% | 1.12% (active) | 97% | 91.6% | 85.3% | 106% | -40.1% (active) | 84.9% | 107% | 84% | 3.99% (active) | 19.7% | 112% | 81.5% | 13.6% | 67.7% | 97.4% | 74.8% | -79% (active) | 103% |
| CC(=O)Oc1ccc(CCN2C(=O)CSC2=S)cc1 | 11% | 57.2% | 83.2% | 64.4% | 69.8% | 92.1% | 103% | 85.2% | 95.9% | 85.7% | 62.3% | 107% | 103% | 94.9% | 104% | 78.2% | 86% | 85.7% | 41.6% | 90.6% |
| O=c1[nH]c(CNc2ccc(NCc3c(-c4ccccc4)no[n+]3[O-])cc2)nc2c1cnn2-c1ccccc1 | 74.6% | 49.8% | 80% | 72.5% | 98.4% | 73.5% | 71.8% | 92.6% | 60.6% | 70.7% | 71.2% | 92% | 76.1% | 94% | 85.5% | 63.3% | 39% | 52.5% | 63.6% | 85.3% |
| CCC(=O)Nc1cc(Nc2cc(NC3CC3)n3ncc(C#N)c3n2)ccc1C | 44.7% | 22.9% | 30.8% | 19.5% | -8.35% (active) | 35% | 21.7% | 21.8% | 34.2% | 14.9% | 13% | 25.8% | -9.89% (active) | 25.9% | 19.5% | 19.7% | 15.2% | 18.9% | 21.1% | 46.3% |
| Fc1ccccc1/C=C(/C1=NCCN1)n1cnc2ccccc21 | 97.2% | 94.1% | 91% | 93.4% | 84.1% | 90.9% | 100% | 95.6% | 96.9% | 95.1% | 93% | 112% | 92.2% | 97.6% | 101% | 95.7% | 106% | 94.9% | 90.3% | 95.3% |
| Oc1ccc(CSc2nnc(-c3cnccn3)o2)c2cccnc12 | 26.1% | 10.2% | -6.87% (active) | 31% | 20.6% | 22.9% | -7.6% (active) | 18.6% | 6.92% (active) | 28.6% | 13.8% | 25.2% | 26.5% | 18.1% | 18.5% | 15.2% | -38.5% (active) | 15% | 17.5% | 37.6% |
| O=C(NNc1nc2cc(F)c(F)cc2n2cccc12)c1cccnn1 | 24.3% | 13.3% | 17.8% | 32.4% | 40.1% | 14% | 8.56% (active) | 0.368% (active) | 5.44% (active) | 11.2% | 29.1% | 29.5% | 33.7% | 22.6% | 14.8% | 33.7% | -36.8% (active) | 10.5% | 3.83% (active) | 27.3% |
| C#C[C@]1(O)CC[C@H]2[C@@H]3CC=C4c5sc(C6CCOCC6)nc5CC[C@]4(C)[C@H]3CC[C@@]21C | 97.9% | 13.2% | 88.8% | 73.9% | 4.95% (active) | 91.2% | 37.8% | 56.5% | 78.3% | 59.8% | 36.1% | 44.2% | 78.9% | 86.1% | 57.6% | 63.2% | 85.2% | 64.7% | 65.8% | 56.5% |
